# This is one part of a sample in which hits are shown more often than they occur.
# CHX counter = affects cycloheximide protein synthesis inhibition readout, counter-screen; max response, %; AID 2314; 300,000 tested, 12% active; cell reporter, cycloheximide protein synthesis inhibition counterscreen; in the data active = max response mostly above about 13%, no sharp cut-off; inactive = mostly below about 14%; note: read at 38.3 µM for the half of the compounds with a filed dose; 0% is about no effect
# Shiga toxin inh = inhibitors of Shiga toxin in Vero cells. inhibition, % at 38.7 µM. AID 2315. 290,000 tested, 9.2% active. Vero cells, Shiga toxin protein synthesis inhibition reporter; in the data active = inhibition mostly above about 28%, no sharp cut-off; inactive = mostly below about 43%; note: 0% is about no effect
# Giardia FBPA inh = blocks Giardia fructose-bisphosphate aldolase activity; A8B2U2; purified Giardia FBPA; Potency, µM (series often up to 59.6 µM), inactives show at the top dose activity, negative = inhibition, hits mostly inhibitors; 290,000 tested, 0.71% active; AID 2451; note: potency is the fitted concentration of half-maximal effect; % is set by controls: 0 for no effect and ±100 for the full control effect; nearly all actives have a fitted effect of over 55% in size
# Target sequence (A8B2U2 whole entry, looked up): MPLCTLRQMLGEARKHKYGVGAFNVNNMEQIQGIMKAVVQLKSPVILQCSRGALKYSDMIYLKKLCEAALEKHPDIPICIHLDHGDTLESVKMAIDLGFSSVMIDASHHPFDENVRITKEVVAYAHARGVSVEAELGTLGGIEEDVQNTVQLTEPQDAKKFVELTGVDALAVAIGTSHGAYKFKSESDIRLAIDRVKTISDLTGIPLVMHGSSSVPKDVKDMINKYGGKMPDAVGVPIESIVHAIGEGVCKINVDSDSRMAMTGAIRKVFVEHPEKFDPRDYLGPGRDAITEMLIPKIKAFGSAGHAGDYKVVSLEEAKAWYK
#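 40 nM FBPA preincubated 10 min at RT with compound (up to 57.5 uM final), then substrate plus GAPDH/TPI/NAD/arsenate coupling and diaphorase/resazurin added. Fluorescence read after 20 min at RT, 525/598 nm.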
# RE007 growth inh = less growth of the S. pombe RE007 Vpr strain. S. pombe RE007 Vpr strain, BacTiter-Glo ATP luminescence, 24 h. Potency, µM (top dose mostly 92.2 µM), for inactives: at the top dose activity change, negative = less growth, usual class: inhibitors. 360,000 tested, 0.21% active. AID 651644; active = well fitted falling curve with a large enough effect; inconclusive = small, poorly fitted or top-dose-only effect; inactive = no such curve, though single readings can be large or run the other way; note: potency is the fitted concentration of half-maximal effect; % is set by controls: 0 for no effect and ±100 for the full control effect; nearly all actives have a fitted effect of over 50% in size
#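 Fission yeast strain RE007, carrying one chromosomally integrated HIV-1 vpr copy, was seeded at OD 0.01 in PMG+AL medium with 23 nL pinned compound. After 24 h at 30 °C and 99% humidity, viability was read by BacTiter-Glo luminescence.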
# LmPK inh = blocks Leishmania mexicana pyruvate kinase activity; Potency, µM (top dose mostly 57.5 µM), without a hit: top-dose activity change, negative = inhibition, most hits filed as inhibitors; Q27686; purified LmPK, Kinase-Glo ATP luminescence, 1 h; 290,000 tested, 0.37% active; note: potency is the fitted concentration of half-maximal effect; % is set by controls: 0 for no effect and ±100 for the full control effect
#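 Kinase-Glo luminescence read after 1 h RT reaction of 0.1 nM LmPK with 0.5 mM PEP and 0.1 mM ADP. Activity scaled between uninhibited and enzyme-free controls.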
# Tb PYK inh = T. brucei pyruvate kinase inhibition; TbPYK enzyme, Kinase-Glo Plus ATP luminescence, 45 min; Potency, µM (doses to about 76.8 µM), inactives show at the highest dose activity, negative = inhibition, usual class: inhibitors; 410,000 tested, 0.12% active; AID 624173; note: potency is the fitted concentration of half-maximal effect; % is set by controls: 0 for no effect and ±100 for the full control effect; nearly all actives have a fitted effect of over 50% in size
#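 Luminescence from Kinase-Glo Plus, added after a 45-minute room-temperature reaction, served as the end-point read-out. The enzyme and substrate were preincubated with compound before ADP (130 uM final) initiated turnover. Concentration-effect curves came from normalized qHTS data.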
# * hit, by the source's call; ? = inconclusive; . = no result shown; [ ] = another dose, or the depositor's remark. Unless noted, calls come from the whole dose curve; as a rule, active = well fitted curve in the direction sought with a large enough effect; inconclusive = small, poorly fitted or top-dose-only effect, or another doubt; inactive = no such curve, though single readings can be large; an effect the other way counts as inactive or inconclusive.
SMILES,CHX counter,Shiga toxin inh,Giardia FBPA inh,RE007 growth inh,LmPK inh,Tb PYK inh
Clc1cccc(N2CCN(c3nnnn3-c3ccccc3)CC2)c1,-1,-8,5%,7%,2%,1%
O=C1CN(C(=O)c2ccc(S(=O)(=O)N3CCCCC3)cc2)C(c2ccc(F)cc2)c2cc(F)ccc2N1 (configuration not stated),.,.,.,.,.,-1%
CC1=C(C(=O)Nc2ccccc2C(=O)NC2CCC(C)CC2)SCCO1 (configuration not stated),16*,26,.,1%,-5%,-3%
O=C(N/N=C/c1ccc[nH]1)c1ccc(Cl)cc1,34*,39*,-8%,.,-3%,-16%
COc1cc(Cl)ccc1OCc1cc(C(=O)N2CCCCCCC2)no1,43*,84*,.,17%,-10%,-10%
O=C(N/N=C/C(Br)=C/c1ccccc1)c1ccccc1[N+](=O)[O-],8.7*,22,6%,-8%,-2%,4%
COC(=O)c1ccc(NC(=O)Nc2ccc(F)cc2F)cc1,37*,143*,0%,5%,0%,2%
CNS(=O)(=O)c1cccc(C(=O)OCC(=O)N2CCCC2)c1,5,-6,-2%,-15%,-1%,6%
O=C(c1ccc2oc(CCCc3ccccc3)nc2c1)N1CCCC1,63*,129*,.,16%,-8%,1%
COC(=O)c1cc2oc(C)cc2n1Cc1cc(C)ccc1C,.,.,.,.,.,-17%
COc1cccc(C(=O)/C=C/c2ccc(N3CCCCC3)c([N+](=O)[O-])c2)c1,29*,60*,0%,-15%,-4%,0%
Cc1cc(C)cc(NC(=O)c2ccc(CN3CCc4ccccc4C3)cc2)c1,-2,-19,-21%,6%,-4%,-3%
Cc1ccc(/C=C2/SC(=S)N(CCC(=O)N3CCOCC3)C2=O)cc1,16*,23,8%,5%,7%,-5%
CCN(CC)c1ccc(NC(=O)c2sc3nc(-c4ccccc4)cn3c2C)cc1,.,.,.,.,.,-5%
Cc1cc(C)nc(N/N=C/c2ccccc2OCc2ccccc2)n1,12*,33,-7%,-11%,-2%,-3%
COc1ccc(OCCCn2cc(/C=C3/C(=N)N4C=C(C)SC4=NC3=O)c3ccccc32)cc1,35*,36*,1%,.,-4%,-4%
CCCN(CCC)C(=O)Cn1c(=O)n(CCCCCC(=O)NCc2ccc3c(c2)OCO3)c(=O)c2sccc21,.,.,.,.,.,-5%
Cc1ccc(-c2cc(-c3ccc(Cl)cc3)c(C#N)c(N)n2)o1,1,-13,?,-20%,-16%,?
Cc1cc(-c2ccc(S(=O)(=O)Nc3cccc(C)c3C)s2)on1,.,.,.,.,.,-4%
CSc1ccccc1OCc1cc(C(=O)N2CCSCC2)no1,61*,99*,.,-4%,0%,-10%
Cn1c(=O)[nH]c2cc(-c3noc(-c4ccc(C#N)cc4)n3)ccc21,.,.,.,.,.,-3%
CO[C@H]1COC(=O)CCC[C@H](C)[C@@H](OC)COC(=O)C/C=C\[C@@H]1C,.,.,3%[12.9 µM],.,.,.
Cc1noc(C)c1CSc1nc2ccccc2s1,18,39,3%,?,-3%,-2%
O=C(c1ccccc1)n1nc(-c2ccco2)nc1NCc1ccccc1Cl,.,.,.,.,.,1%
CCc1ccc(OCC(=O)N(Cc2ccc(OC)cc2)C2CCS(=O)(=O)C2)cc1 (configuration not stated),.,.,.,.,.,1%
SMILES,CHX counter,Shiga toxin inh,Giardia FBPA inh,RE007 growth inh,LmPK inh,Tb PYK inh
Cc1occc1C(=O)N/N=C/c1ccc(-c2ccccc2)cc1,37*,75*,-11%,?,-14%,?
CCOC(=O)C1(CCc2ccccc2)CCN(C(=O)[C@@H]2C[C@@H](C)NC(=S)N2)CC1,13*,15,-5%,15%,6%,-26%
O=C(N/N=C1/CCSC1)c1cccc([N+](=O)[O-])c1,-1,50*,-9%,3%,1%,0%
C/C=C(\C)CN1CCC(n2nccc2NC(=O)c2ccc(OC)cc2)CC1,4,-18,.,9%,-3%,-1%
CCOCCCNC(=O)C1CCC(CNS(=O)(=O)c2ccc(NC(C)=O)cc2)CC1 (configuration not stated),.,.,.,.,.,4%[15.4 µM]
CC(CN1CCCCC1)OC(=O)c1ccc2c(c1)OCCO2 (configuration not stated),43*,70*,.,-24%,-3%,2%
O=C(Nc1ccc(S(=O)(=O)N2CCOCC2)cc1)c1ccc([N+](=O)[O-])o1,19*,61*,-20%,?,-1%,-3%
Cc1cc(NC(=O)c2ccc(-c3ccc(Br)cc3)o2)cc(-c2nc3ncccc3o2)c1O,.,.,.,.,.,5%
Cc1cc2c(cc3c(SCc4ccc(Cl)cc4)nncn32)o1,.,.,.,.,.,-7%
CCCCC(=O)Nc1cnc(NC(=O)c2cccs2)cc1C,31*,.,9%,8%,1%,1%
c1ccc(COn2nnc3ccccc32)c(COn2nnc3ccccc32)c1,0,-6,?,3%,8%,-18%
Cc1ccc(NC(=O)CNC(=O)c2cccc(Cl)c2)nc1,.,.,.,3%,.,1%
O=C(Nc1ccc2c(c1)CN(Cc1ccc(CO)o1)CC2)c1ccc(C(F)(F)F)cc1,44*,35,.,-8%,13%,-15%
O=C(Nc1cccnc1Cl)c1ccc2c(Cl)c3c(nc2c1)CCC3,23*,44,-4%,-8%,1%[11.5 µM],0%
O=C(NC(=S)Nc1c(F)cc(F)cc1Br)c1ccc2c(c1)OCCO2,28*,84*,-13%,-7%,1%,-4%
O=C(Nc1ccc(Cl)cn1)c1cccnc1,15*,3,0%,-5%,-17%,4%
O=c1[nH]cnc2cc(-c3ccccc3)sc12,48*,118*,-2%,-25%,-10%,2%
OC(COc1ccc(F)cc1)CN1CCN(c2ccccc2F)CC1 (configuration not stated),-3,-3,-14%,3%,8%,1%
CCCOc1ccc(Cn2cnc3ccccc32)cc1,14*,2,5%,?,5%,3%
CN(C)c1ccc(NC(=S)c2ccccn2)cc1,-4,-14,?,?,4.5µM*,?
CCCCC(=O)N/N=C/c1c(O)n(Cc2ccco2)c(=O)[nH]c1=O,1,12,16%,11%,10%,-13%
O=C(NNC(=O)c1cccs1)c1ccccn1,.,.,.,0%,.,-1%
CCOC(=O)CC1CCCCN1C(=O)c1ccc2oc(CCc3ccccc3)nc2c1 (configuration not stated),17*,34*,5%,-8%,11%,-6%
Cc1ccc(CNC(=O)CN(C)S(=O)(=O)c2ccc(Br)s2)cc1,.,.,.,.,.,1%
CC(C)(C)Nc1nc(C(N)=O)nc(N2CCOCC2)n1,-2,-15,6%,6%,-2%,8%
COc1cc(OC)cc(C(=O)N2CCC(C(=O)NCCc3ccccc3)CC2)c1,24*,.,14%,1%,1%,4%
O=C(Nc1cccnc1N1CCOCC1)c1cc2ccccc2oc1=O,26*,47*,-13%,30%,-8%,-1%
